hcDAF-12 act = activators of H. contortus DAF-12 nuclear receptor; HEK293 hcDAF-12 lit1-tk-luc reporter, luminescence; 0% DMSO, 100% Δ7-dafachronic acid; activation, % at 6.8 µM; hit rate 1.4% among 370,000;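 active = activation above the mean of all tested compounds plus 3 SD, cut at about 5.5% in these data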
hgDAF12 agonist = activates the H. glycines DAF-12 receptor ligand-binding domain | activation, % at 6.8 µM | AID 687014 | hit rate 1.8% among 370,000 | HEK293 GAL4-hgDAF12 UAS-luciferase reporter, agonist luminescence; normalized to butyrate control;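 active = activation above a cutoff set at the mean of all screened compounds plus 3 SD, cut at about 10% in these data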
NF-kB neuron act = compounds increasing NF-kB expression in human neuronal cells; NF-kB reporter expression; active compounds read high; fold change at 12.5 µM; hit rate 1.6% among 190,000; in the data active = fold change above about 3.3
APP 5'UTR act = activates APP 5'UTR luciferase reporter; SH-SY5Y APP 5'UTR luciferase reporter, luminescence; zero percent = DMSO vehicle wells; activation, % at 2 µM; hit rate 1% among 190,000;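 active = activation above a set limit, based on mean plus 3 SD of controls, cut at about 140% in these data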
ssDAF-12 act = activators of S. stercoralis DAF-12 nuclear receptor | AID 652126 | hit rate 1% among 370,000 | HEK293 ssDAF-12/GRIP1 lit1-tk-luc reporter, luminescence; % of 3 µM dafachronic acid response | activation, % at 6.8 µM;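 active = activation above the mean over all tested compounds plus 3 SD, cut at about 0.9% in these data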
Of the large screens only hits and unclear results are named; the others gave an inactive call. Most compounds without a hit are left out; they make up all but 3.4% or so of the library.

O=C(NCCc1ccccc1)c1ccc2c(c1)OCO2	none (no result: NF-kB neuron act, APP 5'UTR act)
COc1ccc(-c2noc(CCC(=O)N3CCN(c4cccc(OC)c4)CC3)n2)cc1	none (no result: NF-kB neuron act, APP 5'UTR act)
CCC(=O)Nc1nc2ccc3sc(C)nc3c2s1	none
Nc1nnc(Cc2c[nH]c3ccccc23)s1	hcDAF-12 act 5.7
COC(=O)[C@]12C[C@H](CC(=O)NCc3cccc(C(F)(F)F)c3)C(=O)N(Cc3ccco3)C1=C[C@H](C(C)C)O[C@@H]2C1CC1	none (no result: NF-kB neuron act, APP 5'UTR act)
Cc1nc(SCC(=O)NC(=O)NCCC(C)C)c2c(-c3cccs3)csc2n1	ssDAF-12 act 2.1
O=C(NCCOc1ccccc1Cl)c1cc(F)c(F)cc1Cl	NF-kB neuron act 3.8 (no result: hcDAF-12 act, hgDAF12 agonist, ssDAF-12 act)
O=c1[nH]c2c(=O)[nH]cnc2nc1-c1ccccc1	none (no result: NF-kB neuron act, APP 5'UTR act)
COc1ccc2ccccc2c1/C=N/n1cnnc1	hcDAF-12 act 6.5 (no result: NF-kB neuron act, APP 5'UTR act)
O=C(N/N=C/C(c1ccccc1)c1ccccc1)c1ccccc1F	none
CCOC(=O)N/N=C/c1c[nH]c2ccccc12	hcDAF-12 act 6.2 (no result: NF-kB neuron act)
N/C(=N\OC(=O)c1ccc([N+](=O)[O-])cc1)c1cccnc1	none
Cc1cccc(-c2cnc3cccnn23)c1	none (no result: NF-kB neuron act, APP 5'UTR act)
c1ccc(OCc2nc3ccccc3[nH]2)cc1	hgDAF12 agonist 11
O=C(Nc1nnc(-c2ccco2)o1)C1CCCCC1	none
Cc1ccccc1OCc1nc2ccccc2n1C	hgDAF12 agonist 11 (no result: NF-kB neuron act, APP 5'UTR act)
CCc1cc2cc(C)ccc2nc1SCC(=O)Nc1cc(C)on1	NF-kB neuron act 3.3
CCCCC(=O)N[C@H]1CC[C@@]23CCCN2C(=O)CCC[C@H]3[C@H]1CCC	none (no result: NF-kB neuron act, APP 5'UTR act)
O=C(CCS(=O)(=O)c1ccccc1)N1CCN(c2ccccc2F)CC1	hgDAF12 agonist 13 (no result: NF-kB neuron act, APP 5'UTR act)
Cc1cccc(NC(=S)N2CCN(Cc3ccccc3)CC2)c1C	hcDAF-12 act 5.9
Clc1ccc([C@H]2OC[C@@]3(CNCC4CC4)CS[C@H](c4ccc(Cl)cc4)N23)cc1	none (no result: NF-kB neuron act, APP 5'UTR act)
Oc1ccc(-c2nnc(SCc3ccccc3)o2)cc1	hgDAF12 agonist 11 (no result: NF-kB neuron act, APP 5'UTR act)
CCOC(=O)CC(=O)CSc1nc2c(cc1C#N)CCCCC2	hgDAF12 agonist 11, NF-kB neuron act 4.6
O=C(CCNC(=O)c1ccccc1)N=Nc1c(O)[nH]c2ccccc12	ssDAF-12 act 21
COc1ccc(-c2noc(CCC(=O)N3CCC(c4cc(C)ccc4C)CC3)n2)cc1	ssDAF-12 act 3.0 (no result: NF-kB neuron act, APP 5'UTR act)
COc1ccc2c(c1)N=CN1CCc3c([nH]c4ccccc34)C3=NCC[C@@]321	none (no result: NF-kB neuron act, APP 5'UTR act)
COc1ccc(S(=O)(=O)Nc2c(C(=O)O)[nH]c3ccccc23)cc1	none (no result: NF-kB neuron act, APP 5'UTR act)
Cn1c(SCC2CCC2)nnc1-c1ccco1	none (no result: NF-kB neuron act, APP 5'UTR act)
O=C(Nc1nnc(-c2ccco2)o1)C1CC1	hcDAF-12 act 6.4
Cc1cccc(C(=O)Nc2ccc3c(c2)ncn3C)c1	hgDAF12 agonist 11 (no result: NF-kB neuron act, APP 5'UTR act)
c1ccc(Cc2nc3ccccc3s2)cc1	hcDAF-12 act 5.8 (no result: NF-kB neuron act, APP 5'UTR act)
Cn1c(Cc2cccs2)nnc1SCC(=O)Nc1ccc(OCc2ccccc2)cc1	none (no result: NF-kB neuron act, APP 5'UTR act)
CN(C)[C@@H]1CCN(c2ccc3c(c2)O[C@H]2CCN(C2)S3(=O)=O)C1	none (no result: NF-kB neuron act, APP 5'UTR act)
CN=c1scc(C)n1/N=C/c1ccc(O)c(O)c1O	none
COc1ccc(Cn2ccc3ccc(-c4ccc5ccn(C(=O)C6CC6)c5c4)cc32)cc1	none (no result: NF-kB neuron act, APP 5'UTR act)
COc1ccc(Nc2nc(C)c(-c3ccccc3)s2)cc1	hcDAF-12 act 6.2
CNC(=S)N=Nc1c(O)[nH]c2ccccc12	hcDAF-12 act 5.6
CC1=NC(=O)C(N=Nc2ccccc2)N1c1ccccc1 (stereo not drawn)	NF-kB neuron act 4.4
O=C(/C=C\Nc1ccccn1)c1ccc(Cl)cc1	APP 5'UTR act 175
CCCNC(=O)c1cc(-c2ccc(OC)cc2)on1	NF-kB neuron act 6.8
CCOc1cccc(/C=N/NC(=O)c2ccc3c(c2)OCCO3)c1O	none (no result: NF-kB neuron act, APP 5'UTR act)
Cc1ccc(Cn2ccc(NC(=O)c3cc(-c4ccc(F)cc4)on3)n2)cc1	none
CC(C)(C)c1ccc(C(=O)NC(=S)NNC(=O)COc2ccccc2)cc1	hgDAF12 agonist 11 (no result: NF-kB neuron act, APP 5'UTR act)
O=C(Nc1ccc(-c2cn3ccccc3n2)cc1)c1ccc(Cl)cc1	none
CCOC(=O)[C@]12CCCC=C1N(Cc1ccc(OC)cc1)C(=O)[C@@H]2CC(=O)N1CCC(c2ccccc2)CC1	none (no result: NF-kB neuron act, APP 5'UTR act)
Cc1ccc(NC(=S)N(CCN(C)C)Cc2cc3cccc(C)c3[nH]c2=O)cc1	ssDAF-12 act 1.7
C#CCCCN([C@@H](CC(C)C)C(=O)OC)S(=O)(=O)c1ccccc1Br	none (no result: NF-kB neuron act, APP 5'UTR act)
C=CCN(CC#Cc1ccccc1)CC1CC1	none (no result: NF-kB neuron act, APP 5'UTR act)
COC(=O)[C@]12C[C@H](CC(=O)NCCc3ccccc3OC)C(=O)N(CCc3ccc(OC)c(OC)c3)C1=C[C@H](C(C)(C)C)O[C@@H]2C	none (no result: NF-kB neuron act, APP 5'UTR act)
CC1CC(Nc2ccccc2N)=CC(=O)O1 (stereo not drawn)	hcDAF-12 act 5.8
COc1ccc(C2C=C(c3ccc(C)cc3)Nc3ncnn32)cc1 (stereo not drawn)	hgDAF12 agonist 11.5
COC(=O)[C@]12C[C@H](CC(=O)NCc3cccc(C(F)(F)F)c3)C(=O)N(Cc3ccc(Cl)cc3Cl)C1=C[C@H](C(C)(C)C)O[C@@H]2C	none (no result: NF-kB neuron act, APP 5'UTR act)
Cc1nc2nc(C)c(NS(=O)(=O)c3ccc(Cl)cc3)c(=O)n2[nH]1	hcDAF-12 act 6.4 (no result: NF-kB neuron act, APP 5'UTR act)
Cc1cc(C)cc(OC[C@@H](O)CN2CCC(C(O)(c3ccccc3)c3ccccc3)CC2)c1	none (no result: NF-kB neuron act, APP 5'UTR act)
COC(=O)C1CCCN(C(=O)C2CCN(S(=O)(=O)c3ccccc3[N+](=O)[O-])CC2)C1 (stereo not drawn)	none (no result: NF-kB neuron act, APP 5'UTR act)
Cc1ccc(O)c(NC(=S)NC(=O)/C=C/c2ccco2)c1	hgDAF12 agonist 12
Cc1ccc(-c2cc(C(=O)NN=Cc3cc(Br)ccc3O)[nH]n2)cc1C	none (no result: NF-kB neuron act, APP 5'UTR act)
COc1cc(O)sc1C=Nc1ccc(Cl)cc1Cl	ssDAF-12 act 1.1
Nc1ccc2c(c1)C/C(=C/c1ccco1)C2=O	APP 5'UTR act 189
CSCC[C@@H](C(=O)O)N1Cc2ccccc2C1=O	hcDAF-12 act 6.0
O=C(CSc1nnc(-c2ccccn2)o1)Nc1ccccc1Cl	hgDAF12 agonist 11 (no result: NF-kB neuron act, APP 5'UTR act)
O=C(NCCCN1CCc2ccccc2C1)C1CCN(S(=O)(=O)N2CCC3(CC2)OCCO3)CC1	none
COC(=O)[C@]12C=CCN1[C@@H](c1ccc(C(F)(F)F)cc1)c1c(c3ccccc3n1S(=O)(=O)c1ccc(C)cc1)C2	none (no result: NF-kB neuron act, APP 5'UTR act)

Compound activity as filed in PubChem BioAssay.
